# Hit rate of the full screen: of about 300,000 compounds, about 5,200 (1.7%) were called active. This is one part of a sample in which actives are shown more often than they occur. A number with no mark means an inactive call.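 How the source made its calls: active means mean replicate activation of at least 50% with a set share of replicates each reaching 50%; inconclusive means only one of those two conditions met; inactive means mean below 50% and too few replicates reaching it.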
# Test: HSF-1 response element luciferase induction – NIH3T3-HGL cells, MG132 stress, luminescence, single point, primary screen (AID 504408);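 further: 0% = median of the neutral control wells and 100% = twice that signal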
# Conditions: NIH3T3-HGL HSF-1 luciferase reporter, MG132, 8 h; at 9 µM; hits give high values; 100% = twice DMSO control signal
row,Compound,activation
1,CN(c1ccccc1)S(=O)(=O)c1ccc(Cl)c(C(=O)NCCc2c[nH]c3ccccc23)c1,-1.41%
2,Cc1ccc(S(=O)(=O)N(C)C)cc1NC(=O)COC(=O)/C=C/c1cccs1,-10.8%
3,Cc1cc(C)c(-c2c(O)c3ccccc3n(C)c2=O)c(C)c1,-9.47%
4,Cc1nnc(N/N=C/c2cccs2)[nH]c1=O,-4.02%
5,O=C(Nc1cc2c3c(c1)CC(=O)N3CCC2)c1ccccc1F,-11.8%
6,O=C(Cc1ccc(-c2ccccc2)cc1)NC(c1ccccc1)c1ccccc1,0.938%
7,Cc1cc(C(=O)N/N=C/c2ccc(N3CCOCC3)cc2)c(C)o1,-5.06%
8,COC(=O)CNC(c1ccccc1Cl)c1cc(Br)ccc1NC(=O)CCN1CCOCC1 (configuration not stated),57.8% (active)
9,Cn1c(SCC(=O)c2ccccc2)ncc(C(=O)Nc2ccc(F)cc2)c1=O,9.37%
10,CCOc1cc(N2CCOCC2)c(OCC)cc1NC(=O)COc1cccc2cccnc12,-23%
11,COc1ccc(-c2csc(Nc3ccccn3)n2)cc1,57.4% (active)
12,C/[N+]([O-])=C\c1ccc([N+](=O)[O-])o1,-2.43%
13,CCN(CC)S(=O)(=O)c1ccc(-c2cn3ccc(C)cc3n2)cc1,58.1% (active)
14,O=C(Nc1ccccc1)c1ccc2c(c1)OCCCO2,12.7%
15,COc1ccc(CCNc2nc(-c3cccc(NC(C)=O)c3)cs2)cc1OC,-4.33%
16,CCOC(=O)C1=C(CN2CCc3ccccc32)NC(=O)NC1c1cccc([N+](=O)[O-])c1 (configuration not stated),39.3%
17,Cc1ccc(-n2ncc3c(N4CCN(c5ccc(F)cc5)CC4)ncnc32)c(C)c1,57.9% (active)
18,O=C(COC(=O)c1ccccc1Br)Nc1nnc(-c2ccccc2)o1,-10.6%
19,CCC(c1nnnn1Cc1ccccc1)N(Cc1cc2cc(OC)ccc2[nH]c1=O)CC1CCCO1 (configuration not stated),17.4%
20,COCCCNC(=O)/C=C/c1ccc(OCc2c(F)cccc2Cl)cc1,0.816%
21,CCc1c(C)sc(NC(=O)c2ccc(Br)o2)c1C(=O)OC,64.8% (active)

row,Compound,activation
1,COc1cc(OC)cc(C(=O)NNC(=O)CNC(=O)c2ccc(Br)o2)c1,12%
2,Cc1ccc(-c2csc(NC(=O)Cn3[nH]c(=O)c4ccccc4c3=O)n2)cc1,-17.7%
3,Cc1cccc(C2C3=C(CCCC3=O)N=C3c4ccccc4C(=O)C32)c1 (configuration not stated),78.2% (active)
4,COc1ccccc1-c1nnc(-c2ccc(F)cc2)o1,38.9%
5,COc1ccc(/C=N/NC(=O)c2cccc(C(F)(F)F)c2)cc1,0.104%
6,Cc1ccc(-c2csc(-c3cc(C)on3)n2)cc1,28.5%
7,CN(/N=C/c1ccccc1)C(=S)c1ccccc1,9.01%
8,COc1ccc(OCC(=O)Nc2nnc(-c3ccco3)s2)cc1,3.21%
9,CCC(=O)/C(=C(/O)c1ccccc1)c1nc2ccccc2[nH]1,4.66%
10,Cc1ccc(-n2ncc3c(=O)[nH]cnc32)c(C)c1,-3.73%
11,CCC(CC)NC(=O)CSc1nnc(-c2c[nH]c3ccccc23)o1,12.5%
12,CSCCC(NC(=O)c1ccco1)C(=O)Nc1cc(C)ccn1 (configuration not stated),4.08%
13,Nc1nc(-c2ccccc2)cc(-c2ccccc2)n1,21.8%
14,Cc1cc(NC(=O)CSCc2ccccc2C)no1,56.3% (active)
15,CC(OC(=O)CNC(=O)c1cccc(F)c1)C(=O)NC1CCCCC1C (configuration not stated),-3.7%
16,CCOc1ccc(S(=O)(=O)Nc2cccc(C(=O)NCC3(N4CCCCC4)CCCCC3)c2)cc1,-4.45%
17,O=C(OCc1nnc(-c2ccccc2)o1)c1cc(=O)[nH]c2ccccc12,-8.33%
18,COc1cccc(COC(=O)C2CCN(S(=O)(=O)c3ccc(Cl)cc3)CC2)c1OC,-0.23%
19,COc1ccccc1CCNC(=O)CN1C(=O)NC2(CCCC2)C1=O,-21.2%
20,Cc1cccc(C(C)C)c1NC(=O)COC(=O)C1CC(=O)N(Cc2ccccc2)C1 (configuration not stated),4.94%
21,COc1ccc(/C=C/C(=O)c2ccc(NS(=O)(=O)c3ccc(C)cc3)cc2)cc1O,200% (active)

row,Compound,activation
1,CC(=O)c1ccc(NC(=O)C2CCCN2S(=O)(=O)c2cccs2)cc1 (configuration not stated),-4.67%
2,CC1CN(C(=O)c2cc(COc3c(F)cccc3F)on2)CCN1C (configuration not stated),52.1% (active)
3,Cc1ccc(S(=O)(=O)CCC(=O)Nc2nnc(CC(C)C)s2)cc1,16.5%
4,COc1ccc(NC(=O)CCC(=O)N2CCN(S(=O)(=O)c3ccc(C)cc3)CC2)c(OC)c1,-9.72%
5,CCC(c1nnnn1Cc1ccco1)N(Cc1cc2cc(OC)ccc2[nH]c1=O)C1CCCCC1 (configuration not stated),136% (active)
6,Cc1cc(Nc2ccc(Br)cc2)nc2ccccc12,0.857%
7,COc1ccccc1NS(=O)(=O)c1ccc(C(=O)N2CCN(c3ccccc3O)CC2)cc1,14.5%
8,CCCCCCCNC(=O)C1(CC2CC(c3cccc(Br)c3)=NO2)CCN(C(=O)c2cc(OCC)c(OCC)c(OCC)c2)CC1 (configuration not stated),4.29%
9,O=C(Nc1ncccc1O)c1ccc(C(=O)c2ccccc2)cc1,-2.58%
10,CCOc1ccc(/C=C/C(=O)N(CC)CC(=O)NCc2cccs2)cc1OC,-14%
11,CCc1nnc(SCc2cccc(F)c2)nc1CC,-33.8%
12,O=C(CSC1=NS(=O)(=O)c2cc(F)ccc2N1)Nc1ccccc1F,30%
13,CC(=O)c1c(C)[nH]c(C(=O)CN2C(=O)NC(C)(C)C2=O)c1C,-22.1%
14,Cc1ccc(-c2csc(NC3OC(=O)c4ccccc43)n2)cc1 (configuration not stated),81.1% (active)
15,Cc1ccc(OCCNC(=O)CN2C(=O)NC3(CCCC3)C2=O)cc1,2.14%
16,Cc1ccc2nc(SCC(=O)Nc3cccc4ccccc34)nc(=O)n2c1,16.2%
17,CC(Oc1ccc(Cl)cc1)C(=O)OCC(=O)Nc1ncc(Cl)cc1Cl (configuration not stated),83.9% (active)
18,COc1cccc(Nc2nc(N)c([N+](=O)[O-])c(NCc3ccco3)n2)c1,27.8%
19,O=C(NNC(=S)Nc1ccc(Br)cc1Cl)c1ccco1,59% (active)
20,CC(C)c1cc(C(=O)N/N=C/C(Br)=C/c2ccccc2)n[nH]1,40.2%
